# Laboratory results as given in the supplement of paper PMC8728848.
# Shown is part of a subset that was picked to be rich in the strongest signals.
# Columns and labels:
# Experiment in all cases: glycan array binding signal (z-score within array); higher = stronger binding
# Conditions in all cases: glycan notation: IUPAC condensed, linker removed
# [1] = biological target: Fuc(a1-2)Gal(b1-3)GalNAc(b1-4)[Neu5Ac(a2-3)]Gal(b1-4)Glc
# How it was run: (§1)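 Glycan array data were curated from 3228 arrays in the Consortium for Functional Glycomics database and kept only where the protein sequence was available. Glycan names were converted to IUPAC-condensed notation, and columns mapping to the same glycan were averaged. The binding signal is a within-array Z-score, averaged across arrays of the same protein sequence at different concentrations or buffers and across linkers. Negative Z-scores can be read as non-binding.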
# [2] = biological target: Fuc(a1-2)Gal(b1-4)[Fuc(a1-3)]GlcNAc(b1-3)GalNAc
# How it was run: as §1
# [3] = biological target: Fuc(a1-2)[GalNAc(a1-3)]Gal(b1-4)[Fuc(a1-3)]GlcNAc(b1-3)GalNAc
# How it was run: as §1
# [4] = biological target: Fuc(a1-3)[Gal(b1-4)]GlcNAc(b1-2)Man(a1-3)[Fuc(a1-3)[Gal(b1-4)]GlcNAc(b1-2)Man(a1-6)]Man(b1-4)GlcNAc(b1-4)GlcNAc
# How it was run: as §1
# [5] = biological target: Fuc(a1-3)[Gal(b1-4)]GlcNAc(b1-2)Man(a1-3)[Fuc(a1-3)[Gal(b1-4)]GlcNAc(b1-2)Man(a1-6)]Man(b1-4)GlcNAc(b1-4)[Fuc(a1-6)]GlcNAc
# How it was run: as §1
# Gal(a1-3)Gal(b1-3)GlcNAc = biological target: Gal(a1-3)Gal(b1-3)GlcNAc
# How it was run: as §1
# [6] = biological target: Gal(a1-4)Gal(b1-4)GlcNAc(b1-3)Gal(b1-4)Glc
# How it was run: as §1
# [7] = biological target: Gal(b1-3)GlcNAc(b1-3)Gal(b1-4)GlcNAc(b1-6)[Gal(b1-3)GlcNAc(b1-3)]Gal(b1-4)Glc
# How it was run: as §1
# [8] = biological target: Gal(b1-3)[Fuc(a1-4)]GlcNAc(b1-2)Man(a1-3)[Gal(b1-3)[Fuc(a1-4)]GlcNAc(b1-2)Man(a1-6)]Man(b1-4)GlcNAc(b1-4)[Fuc(a1-6)]GlcNAc
# How it was run: as §1
# [9] = biological target: Gal(b1-4)GlcNAc(b1-2)Man(a1-3)Man(b1-4)GlcNAc(b1-4)GlcNAc
# How it was run: as §1
# [10] = biological target: Gal(b1-4)GlcNAc(b1-2)Man(a1-3)[Gal(b1-4)GlcNAc(b1-2)Man(a1-6)]Man(b1-4)GlcNAc(b1-4)GlcNAc
# How it was run: as §1
# [11] = biological target: Gal(b1-4)GlcNAc(b1-2)Man(a1-6)Man(b1-4)GlcNAc(b1-4)GlcNAc
# How it was run: as §1
# [12] = biological target: Gal(b1-4)GlcNAc(b1-2)[Gal(b1-4)GlcNAc(b1-6)]Man(a1-6)[GlcNAc(b1-4)][Gal(b1-4)GlcNAc(b1-2)Man(a1-3)]Man(b1-4)GlcNAc(b1-4)GlcNAc
# How it was run: as §1
# Gal3S(b1-4)GlcNAc6S = biological target: Gal3S(b1-4)GlcNAc6S
# How it was run: as §1
# Gal3S6S(b1-4)GlcNAc = biological target: Gal3S6S(b1-4)GlcNAc
# How it was run: as §1
# Gal6S(b1-3)GlcNAc = biological target: Gal6S(b1-3)GlcNAc
# How it was run: as §1
# GalNAc(b1-3)GalNAc = biological target: GalNAc(b1-3)GalNAc
# How it was run: as §1
# [13] = biological target: Glc(a1-4)Glc(a1-4)Glc(a1-4)Glc
# How it was run: as §1
# [14] = biological target: GlcNAc(a1-4)Gal(b1-4)GalNAc
# How it was run: as §1
# [15] = biological target: GlcNAc(a1-4)Gal(b1-4)GlcNAc(b1-3)Gal(b1-4)GlcNAc
# How it was run: as §1
# [16] = biological target: GlcNAc(b1-3)Gal(b1-3)GalNAc
# How it was run: as §1
# [17] = biological target: GlcNAc(b1-3)Gal(b1-4)GlcNAc(b1-3)Gal(b1-4)GlcNAc
# How it was run: as §1
# GlcNAc(b1-3)Man = biological target: GlcNAc(b1-3)Man
# How it was run: as §1
# Kdn(a2-3)Gal(b1-3)GlcNAc = biological target: Kdn(a2-3)Gal(b1-3)GlcNAc
# How it was run: as §1
# [18] = biological target: Man(a1-2)Man(a1-3)[Man(a1-2)Man(a1-6)]Man(a1-6)[Man(a1-2)Man(a1-2)Man(a1-3)]Man(b1-4)GlcNAc(b1-4)GlcNAc
# How it was run: as §1
# [19] = biological target: Neu5Ac(a2-3)Gal(b1-4)GlcNAc(b1-3)Gal
# How it was run: as §1
# [20] = biological target: Neu5Ac(a2-3)Gal(b1-4)GlcNAc(b1-3)Gal(b1-4)[Fuc(a1-3)]GlcNAc
# How it was run: as §1
# [21] = biological target: Neu5Ac(a2-3)Gal(b1-4)[Fuc(a1-3)]GlcNAc(b1-3)Gal(b1-4)GlcNAc
# How it was run: as §1
# [22] = biological target: Neu5Ac(a2-3)Gal(b1-4)[Fuc(a1-3)]GlcNAc(b1-3)Gal(b1-4)[Fuc(a1-3)]GlcNAc(b1-3)Gal(b1-4)[Fuc(a1-3)]GlcNAc
# How it was run: as §1
# [23] = biological target: Neu5Ac(a2-3)Gal(b1-4)[Fuc(a1-3)]GlcNAc(b1-3)GalNAc
# How it was run: as §1
# [24] = biological target: Neu5Ac(a2-3)Gal(b1-4)[Fuc(a1-3)]GlcNAc(b1-6)[Gal(b1-3)]GalNAc
# How it was run: as §1
# [25] = biological target: Neu5Ac(a2-3)Gal6S(b1-4)[Fuc(a1-3)]GlcNAc
# How it was run: as §1
# [26] = biological target: Neu5Ac(a2-3)[GalNAc(b1-4)]Gal(b1-4)GlcNAc(b1-3)GalNAc
# How it was run: as §1
# Neu5Ac(a2-6)Gal(b1-4)Glc = biological target: Neu5Ac(a2-6)Gal(b1-4)Glc
# How it was run: as §1
# [27] = biological target: Neu5Ac(a2-6)Gal(b1-4)GlcNAc(b1-2)Man(a1-3)[GlcNAc(b1-2)Man(b1-4)GlcNAc(b1-2)Man(a1-6)]Man(b1-4)GlcNAc(b1-4)GlcNAc
# How it was run: as §1
# [28] = biological target: Neu5Ac(a2-6)Gal(b1-4)GlcNAc(b1-2)Man(a1-6)Man(b1-4)GlcNAc(b1-4)GlcNAc
# How it was run: as §1
# Neu5Ac(a2-6)GalNAc = biological target: Neu5Ac(a2-6)GalNAc
# How it was run: as §1
# [29] = biological target: Neu5Ac(a2-6)GlcNAc(b1-4)GlcNAc(b1-4)GlcNAc
# How it was run: as §1
# [30] = biological target: Neu5Gc(a2-3)Gal(b1-3)GlcNAc
# How it was run: as §1
binder,measurement,setting,value
"Layilin (Mus musculus), Q8C351 (protein) MQPGAALQAMLLAVLLAKPRDSKGRLLSASDLDPRGGQLVCRGGTRRPCYKVIYFHDAFQRLNFEEAKETCMEDGGQLVSIETEDEQRLIEKFIENLLASDGDFWIGLKRLEEKQSNNTACQDLYAWTDGSTSQFRNWYVDEPSCGSEVCVVMYHQPSAPPGIGGSYMFQWNDDRCNMKNNFICKYHDDKPSTTPSIWPGGEATEPATPLLPEETQKEDTKETFKERREAALNLAYILIPSIPLFLLLVVTSAVCWVWICRRKREQTDPSTKEQHTIWPTPRQENSPNLDVYNVIRKQSEADLAEPRPDLKNISFRVCSGEAMPDDMSCDYENIAVNPSESGFVTLASMESGFVTNDIYEFSPDRMGRSKESGWVENEIYY",glycan array binding signal (z-score),[1],-0.101
same,glycan array binding signal (z-score),[2],4.74
same,glycan array binding signal (z-score),[3],2.16
same,glycan array binding signal (z-score),[4],-0.753
same,glycan array binding signal (z-score),[5],1.43
same,glycan array binding signal (z-score),Gal(a1-3)Gal(b1-3)GlcNAc,-0.17
same,glycan array binding signal (z-score),[6],3.88
same,glycan array binding signal (z-score),[7],-0.423
same,glycan array binding signal (z-score),[8],7.71
same,glycan array binding signal (z-score),[9],-0.41
same,glycan array binding signal (z-score),[10],-0.504
same,glycan array binding signal (z-score),[11],-0.753
same,glycan array binding signal (z-score),[12],-0.619
same,glycan array binding signal (z-score),Gal3S(b1-4)GlcNAc6S,-0.103
same,glycan array binding signal (z-score),Gal3S6S(b1-4)GlcNAc,-0.561
same,glycan array binding signal (z-score),Gal6S(b1-3)GlcNAc,-0.243
same,glycan array binding signal (z-score),GalNAc(b1-3)GalNAc,-0.932
same,glycan array binding signal (z-score),[13],-0.492
same,glycan array binding signal (z-score),[14],-1.4
same,glycan array binding signal (z-score),[15],5.27
same,glycan array binding signal (z-score),[16],3.53
same,glycan array binding signal (z-score),[17],3.11
same,glycan array binding signal (z-score),GlcNAc(b1-3)Man,0.015
same,glycan array binding signal (z-score),Kdn(a2-3)Gal(b1-3)GlcNAc,-0.719
same,glycan array binding signal (z-score),[18],0.181
same,glycan array binding signal (z-score),[19],0.955
same,glycan array binding signal (z-score),[20],0.119
same,glycan array binding signal (z-score),[21],-0.212
same,glycan array binding signal (z-score),[22],2.92
same,glycan array binding signal (z-score),[23],1.82
same,glycan array binding signal (z-score),[24],4.15
same,glycan array binding signal (z-score),[25],-0.666
same,glycan array binding signal (z-score),[26],0.49
same,glycan array binding signal (z-score),Neu5Ac(a2-6)Gal(b1-4)Glc,0.086
same,glycan array binding signal (z-score),[27],1.47
same,glycan array binding signal (z-score),[28],-0.392
same,glycan array binding signal (z-score),Neu5Ac(a2-6)GalNAc,-0.757
same,glycan array binding signal (z-score),[29],0.077
same,glycan array binding signal (z-score),[30],0.013
